Measurements taken from PubChem BioAssay.
Inconclusive results are not listed. Active and inactive are the calls of the source.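 Rule for the calls, unless noted: active = response below a set limit, under 55% cells CD8-positive and vesicle-bound, and CD8 cells' 90th-percentile brightness under 279; inactive = the rest.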 Peptide text beside a SMILES is read from it. * marks the point of attachment. Boc = CC(C)(C)OC(=O)*; OBn = c1ccc(CO*)cc1

How the values were obtained:
[1] = rapamycin-like changes in RPL19A-GFP expression – cell-based, S. cerevisiae, multiplex flow cytometry, primary screen (AID 1862; in the data active = percent of DMSO control GFP below about 86%;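 note: lower values mimic rapamycin by blocking the RPL19A rise seen in DMSO cells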); conditions: S. cerevisiae RPL19A-GFP strain, flow cytometry fluorescence, 3 h; at 10 µM; stronger effect = lower value
[2] = TOR pathway GLN3 branch reporter MEP2-GFP changes – S. cerevisiae, multiplex flow cytometry, primary screen (AID 1867;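 active = GFP response, as percent of the DMSO control, above the screen-wide mean plus 3 SD, about 139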;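 note: median GFP channel fluorescence of barcode-gated MEP2-GFP cells measured by flow cytometry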); conditions: S. cerevisiae MEP2-GFP strain, 3 h, at 10 µM, stronger effect = higher value, 100% means same as DMSO wells
[3] = TOR pathway RTG branch CIT2 reporter changes – S. cerevisiae, GFP fusion, multiplex flow cytometry, primary screen (AID 1870;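 active = percent response above a set limit, the screen-wide mean plus 3 SD, cut at about 130% in these data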;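 note: barcoded CIT2-GFP strain pooled with four other GFP strains with rapamycin as positive control; median GFP fluorescence per well over plate mean of DMSO wells so 100% = DMSO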); conditions: S. cerevisiae CIT2-GFP expression, 3 h, at 10 µM, stronger effect = higher value
[4] = TOR pathway LAP4-GFP level changes – S. cerevisiae, multiplex flow cytometry, primary screen (AID 1873;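 active = GFP signal, as percent of the solvent control, above the screen mean plus 3 SD, about 149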); conditions: S. cerevisiae LAP4-GFP expression, 3 h, at 10 µM, stronger effect = higher value
[5] = yeast AGP1-GFP level changes, GLN3 branch – cell-based, multiplex flow cytometry, S. cerevisiae, primary screen (AID 1887;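 active = GFP signal above the screen-wide mean plus 3 SD, that is over about 124.5% of the solvent control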;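 note: AGP1-GFP fusion strain of S. cerevisiae within a five-strain barcoded multiplex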); conditions: 3 h, at 10 µM, stronger effect = higher value
[6] = reduced mouse 2C T cell binding to pMHC/ICAM-1 vesicles – MLPCN validation set, flow cytometry, LFA-1/ICAM-1 modulator project, pilot screen (AID 2523); conditions: 2C mouse CD8+ T cells, at 7 µM, stronger effect = lower value; double positive events: measured here: CD8+/vesicle+ event percentage;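 for vesicle binding response: mean PE anti-B7-1 fluorescence of CD8+ cells relative to row control; 100% = QL9-loaded vesicles with DMSO vehicle in the same plate row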
[7] = molecular target: Integrin beta-1 (Homo sapiens) + Integrin alpha-4 (Homo sapiens) (UniProt P13612+P05556); assay: alpha4beta1 integrin LIBS antibody binding reduction – U937 cells, HUTS-21 mAb, flow cytometry, validation set, VLA-4 allosteric modulator project, pilot screen (AID 2674;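 active = inhibition above 50%, about 3 SD of the validation set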;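 note: antibody binding induced by the VLA-4 ligand LDV present at three times its Kd; 0% = LDV ligand with antibody and no compound and 100% = antibody without LDV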); conditions: HUTS-21 LIBS mAb binding, at 6.7 µM, stronger effect = higher value, binding induced by LDV ligand
Chain of Integrin beta-1 (Homo sapiens) + Integrin alpha-4 (Homo sapiens) (P05556 whole entry, looked up): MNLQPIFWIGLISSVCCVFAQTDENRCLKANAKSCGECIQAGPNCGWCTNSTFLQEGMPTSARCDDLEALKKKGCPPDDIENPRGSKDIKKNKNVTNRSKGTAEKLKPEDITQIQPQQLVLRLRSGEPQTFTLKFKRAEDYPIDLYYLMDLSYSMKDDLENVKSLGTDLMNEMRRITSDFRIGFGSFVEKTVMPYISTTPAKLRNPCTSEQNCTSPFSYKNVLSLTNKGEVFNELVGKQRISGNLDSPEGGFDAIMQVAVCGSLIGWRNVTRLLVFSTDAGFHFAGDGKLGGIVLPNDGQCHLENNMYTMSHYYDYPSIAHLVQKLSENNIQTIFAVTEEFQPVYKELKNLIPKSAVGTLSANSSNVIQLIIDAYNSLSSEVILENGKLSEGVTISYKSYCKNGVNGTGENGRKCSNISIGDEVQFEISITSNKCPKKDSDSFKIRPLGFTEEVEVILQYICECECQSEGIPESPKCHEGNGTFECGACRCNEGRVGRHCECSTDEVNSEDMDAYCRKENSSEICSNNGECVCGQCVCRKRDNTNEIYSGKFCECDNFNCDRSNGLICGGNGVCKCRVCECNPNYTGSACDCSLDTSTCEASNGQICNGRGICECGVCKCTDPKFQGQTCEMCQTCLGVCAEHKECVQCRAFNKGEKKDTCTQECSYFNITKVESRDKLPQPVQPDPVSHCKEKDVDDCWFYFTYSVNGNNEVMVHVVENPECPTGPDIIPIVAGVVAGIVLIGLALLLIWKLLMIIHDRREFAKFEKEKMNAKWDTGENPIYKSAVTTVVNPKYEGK
Chain of Integrin beta-1 (Homo sapiens) + Integrin alpha-4 (Homo sapiens) (P13612 whole entry, looked up): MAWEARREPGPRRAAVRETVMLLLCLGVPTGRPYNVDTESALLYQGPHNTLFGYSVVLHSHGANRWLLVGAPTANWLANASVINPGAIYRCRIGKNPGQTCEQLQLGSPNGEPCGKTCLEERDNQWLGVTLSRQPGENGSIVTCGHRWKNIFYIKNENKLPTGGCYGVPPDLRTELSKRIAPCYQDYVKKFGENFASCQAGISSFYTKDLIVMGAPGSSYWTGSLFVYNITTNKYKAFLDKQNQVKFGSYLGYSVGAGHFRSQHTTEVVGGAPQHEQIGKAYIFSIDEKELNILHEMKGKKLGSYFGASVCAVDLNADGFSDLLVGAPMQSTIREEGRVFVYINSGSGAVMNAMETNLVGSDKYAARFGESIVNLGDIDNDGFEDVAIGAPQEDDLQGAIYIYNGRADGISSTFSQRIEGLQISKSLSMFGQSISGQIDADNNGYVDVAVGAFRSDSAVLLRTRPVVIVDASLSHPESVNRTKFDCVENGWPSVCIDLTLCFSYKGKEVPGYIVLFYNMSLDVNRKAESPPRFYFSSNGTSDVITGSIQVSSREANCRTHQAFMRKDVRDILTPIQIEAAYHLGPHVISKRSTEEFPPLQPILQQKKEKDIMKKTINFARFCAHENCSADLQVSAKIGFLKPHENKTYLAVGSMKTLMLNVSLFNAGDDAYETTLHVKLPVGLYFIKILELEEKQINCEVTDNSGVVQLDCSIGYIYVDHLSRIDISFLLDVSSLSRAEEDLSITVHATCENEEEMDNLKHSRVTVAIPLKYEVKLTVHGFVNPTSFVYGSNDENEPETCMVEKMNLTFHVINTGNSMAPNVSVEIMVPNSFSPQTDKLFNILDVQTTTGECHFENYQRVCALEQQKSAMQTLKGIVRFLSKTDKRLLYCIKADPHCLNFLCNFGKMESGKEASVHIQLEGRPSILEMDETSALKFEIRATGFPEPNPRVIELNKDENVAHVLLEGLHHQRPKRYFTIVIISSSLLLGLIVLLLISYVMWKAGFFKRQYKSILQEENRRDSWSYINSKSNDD

[8] = calorie-restriction mimetic ROS inhibitors, yeast – validation compound set, pilot screen (AID 2706;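 active = superoxide response below 65% of plate, a cut near 3 SD across the whole screen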;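 note: yeast exposed to compound for one week at 30 degrees C before staining; 100% = mean of all compound wells on the same plate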); conditions: S. cerevisiae aging, superoxide DHE fluorescence; at 10 µM, stronger effect = lower value
[9] = molecular target: Beta-adrenergic receptor kinase 1 (Homo sapiens) (UniProt P25098); assay: GRK2 binders displacing RNA aptamer, biochemical, validation, human GRK2, bead flow cytometry (AID 488806;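 active = aptamer binding inhibition above 30%, about 3 SD of noise from non-fluorescent compounds; inactive = inhibition at or below 30%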); conditions: bead-bound GRK2, FAM-aptamer displacement, at 10 µM, stronger effect = higher value
Chain of Beta-adrenergic receptor kinase 1 (Homo sapiens) (P25098 whole entry, looked up): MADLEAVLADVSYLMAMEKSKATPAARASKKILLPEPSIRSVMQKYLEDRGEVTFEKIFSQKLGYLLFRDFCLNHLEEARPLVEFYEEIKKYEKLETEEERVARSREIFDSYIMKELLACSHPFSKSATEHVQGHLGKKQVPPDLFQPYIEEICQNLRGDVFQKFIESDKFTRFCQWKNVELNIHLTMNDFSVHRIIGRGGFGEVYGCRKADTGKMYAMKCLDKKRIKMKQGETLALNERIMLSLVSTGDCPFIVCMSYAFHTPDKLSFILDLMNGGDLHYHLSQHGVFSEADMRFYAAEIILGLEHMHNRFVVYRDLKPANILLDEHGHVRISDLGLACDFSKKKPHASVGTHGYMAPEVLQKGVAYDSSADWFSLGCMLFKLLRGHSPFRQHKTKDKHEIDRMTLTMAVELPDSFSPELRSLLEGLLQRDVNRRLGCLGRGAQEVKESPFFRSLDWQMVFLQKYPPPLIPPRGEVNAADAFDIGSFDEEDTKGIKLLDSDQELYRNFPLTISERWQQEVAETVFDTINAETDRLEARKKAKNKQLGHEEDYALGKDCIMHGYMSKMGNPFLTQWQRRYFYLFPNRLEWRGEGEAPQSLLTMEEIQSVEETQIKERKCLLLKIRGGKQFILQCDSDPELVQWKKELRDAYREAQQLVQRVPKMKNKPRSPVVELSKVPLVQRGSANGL

[10] = molecular target: AP-2 complex subunit beta (Homo sapiens) (UniProt P63010); assay: beta-arrestin/AP2 interaction blockers – biochemical, validation set, GST-AP2 beads, flow cytometry, pilot screen (AID 504541;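 active = inhibition above 54%, about 3 SD of non-fluorescent compounds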;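 note: AP2 carries R879A mutation and is captured from E. coli lysate; bead-bound FITC arrestin peptide fluorescence measuring arrestin peptide binding to AP2; 0% = DMSO wells and 100% = excess unlabeled arrestin peptide control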); conditions: FITC arrestin peptide, at 10 µM, stronger effect = higher value, AP2 beta2 appendage fragment, R879A mutant
Chain of AP-2 complex subunit beta (Homo sapiens) (P63010 whole entry, looked up, the tested form may be a part, one chain of several): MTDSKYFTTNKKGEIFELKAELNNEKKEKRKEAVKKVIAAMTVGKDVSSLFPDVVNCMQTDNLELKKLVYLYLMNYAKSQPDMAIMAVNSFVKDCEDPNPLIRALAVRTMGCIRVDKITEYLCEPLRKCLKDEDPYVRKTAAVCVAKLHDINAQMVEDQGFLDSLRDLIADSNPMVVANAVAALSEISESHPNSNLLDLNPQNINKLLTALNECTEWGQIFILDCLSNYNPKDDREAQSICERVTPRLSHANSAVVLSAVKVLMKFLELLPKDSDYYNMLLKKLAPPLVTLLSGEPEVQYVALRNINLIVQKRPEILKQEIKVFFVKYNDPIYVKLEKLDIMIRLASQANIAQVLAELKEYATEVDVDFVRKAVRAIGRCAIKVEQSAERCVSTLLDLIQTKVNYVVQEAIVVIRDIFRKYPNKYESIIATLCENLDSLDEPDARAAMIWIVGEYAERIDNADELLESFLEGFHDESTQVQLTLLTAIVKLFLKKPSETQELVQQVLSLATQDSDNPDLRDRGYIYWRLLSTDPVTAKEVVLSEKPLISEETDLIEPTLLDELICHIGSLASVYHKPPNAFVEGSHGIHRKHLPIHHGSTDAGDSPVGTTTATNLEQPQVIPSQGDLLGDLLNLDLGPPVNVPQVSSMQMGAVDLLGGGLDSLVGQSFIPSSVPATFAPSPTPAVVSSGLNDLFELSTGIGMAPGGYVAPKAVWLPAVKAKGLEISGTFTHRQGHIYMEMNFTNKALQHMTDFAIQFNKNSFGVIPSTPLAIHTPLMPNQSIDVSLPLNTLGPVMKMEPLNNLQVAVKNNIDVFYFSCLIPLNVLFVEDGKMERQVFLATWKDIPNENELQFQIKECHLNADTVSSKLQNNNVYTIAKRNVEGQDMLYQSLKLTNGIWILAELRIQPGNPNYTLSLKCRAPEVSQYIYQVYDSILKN

[11] = cytosolic pH regulators acting via V-ATPase – S. cerevisiae, pHLuorin, HTS validation (AID 504600; in the data active = response above about 15%;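 note: plate controls were DMSO for no effect and reference compound for full effect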); conditions: V-ATPase proton transport, at 10 µM, stronger effect = higher value
[12] = system: anti-desmoglein-3 scFv antibody binding to human DSG3; assay: blockers of pathogenic pemphigus antibody–desmoglein-3 binding – biochemical, validation compound set, bead-based, flow cytometry, pilot screen (AID 588368;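 active = binding below the plate cutoff, the plate median minus 3 SD, with a reading above zero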;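 note: signal is the median channel fluorescence of bead-bound GFP antibody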); conditions: Protein G beads, DSG3-Fc, scFv-GFP binding, at 10 µM, stronger effect = lower value
[13] = Nile Red efflux blockade in pump-expressing yeast – validation compound set, multiplex, phenotypic, pilot screen (AID 588506;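 active = efflux inhibition above 0.42, the validation set average plus 4 SD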;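 note: Nile Red retained in cells so higher fluorescence means more efflux inhibition; 0 = negative control wells and 1 = enniatin B 25 µM full block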); conditions: S. cerevisiae pump-expressing triplex, Nile Red efflux flow cytometry; at 10 µM; stronger effect = higher value; the pumps come from Candida albicans
[14] = molecular target: ATP-binding cassette sub-family B member 6 (Homo sapiens) (UniProt Q9NP58); assay: blockers of ABCB6-driven porphyrin uptake – K562-ABCB6 cells, flow cytometry, validation set, pilot screen (AID 588550;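 active = inhibition above the screen-wide mean plus 3 SD, about 51%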;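 note: 0% = DMSO wells and 100% = benzethonium chloride 70 µM positive control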); conditions: K562-ABCB6 porphyrin accumulation, 1 h, at 10 µM, stronger effect = higher value
Chain of ATP-binding cassette sub-family B member 6 (Homo sapiens) (Q9NP58 whole entry, looked up): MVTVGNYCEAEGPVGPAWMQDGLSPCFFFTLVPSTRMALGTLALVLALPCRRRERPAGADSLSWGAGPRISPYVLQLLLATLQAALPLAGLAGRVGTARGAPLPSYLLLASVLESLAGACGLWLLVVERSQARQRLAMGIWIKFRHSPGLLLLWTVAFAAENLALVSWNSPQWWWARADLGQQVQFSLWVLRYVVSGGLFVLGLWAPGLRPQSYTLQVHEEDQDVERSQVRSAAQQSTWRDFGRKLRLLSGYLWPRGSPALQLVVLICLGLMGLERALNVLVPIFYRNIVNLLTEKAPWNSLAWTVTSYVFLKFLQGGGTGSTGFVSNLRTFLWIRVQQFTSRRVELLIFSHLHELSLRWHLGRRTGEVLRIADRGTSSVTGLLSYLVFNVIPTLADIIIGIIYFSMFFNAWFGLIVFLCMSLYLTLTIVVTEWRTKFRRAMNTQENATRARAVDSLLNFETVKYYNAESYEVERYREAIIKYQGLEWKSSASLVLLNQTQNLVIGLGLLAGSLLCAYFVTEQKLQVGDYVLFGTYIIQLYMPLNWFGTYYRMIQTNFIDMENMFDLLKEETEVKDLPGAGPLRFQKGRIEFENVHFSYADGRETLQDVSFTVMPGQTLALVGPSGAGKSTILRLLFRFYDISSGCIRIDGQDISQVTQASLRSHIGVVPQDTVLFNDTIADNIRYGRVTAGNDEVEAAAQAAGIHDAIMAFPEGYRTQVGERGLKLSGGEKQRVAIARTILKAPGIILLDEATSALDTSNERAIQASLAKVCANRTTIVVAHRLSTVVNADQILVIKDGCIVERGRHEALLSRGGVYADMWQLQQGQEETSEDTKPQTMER

[15] = AML differentiation inducers, ER-HoxA9 marrow cells – cell-based, GFP/MAC1 double positive, flow cytometry, validation set, primary screen (AID 588685;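 active = differentiation response of at least 50%, scaled between solvent and reference control, from cells with both markers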;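 note: compound exposure lasts four days before antibody staining and flow analysis; 0% = DMSO wells and 100% = 5 µM fulvestrant positive control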); conditions: stronger effect = higher value, normalized: vehicle 0, fulvestrant 100

| SMILES | percent of DMSO control GFP [1] | GFP response vs DMSO [2] | percent response of DMSO control [3] | GFP response vs DMSO [4] | GFP response, % of DMSO [5] | double positive events [6] | vesicle binding response [6] | inhibition [7] | superoxide response (% of plate) [8] | aptamer binding inhibition [9] | inhibition [10] | response [11] | binding (% of control) [12] | efflux inhibition (fraction of control) [13] | inhibition [14] | differentiation response [15] |
| --- | --- | --- | --- | --- | --- | --- | --- | --- | --- | --- | --- | --- | --- | --- | --- | --- |
| OC(CCN1CCCCC1)(c1ccccc1)C1CCCCC1 (stereo not given) | 107% (inactive) | 102% (inactive) | 108% (inactive) | 106% (inactive) | 105% (inactive) | 40.6% | 185% (inactive) | 0% (inactive) | 97.3% (inactive) | -3% (inactive) | -9.7% (inactive) | -2.57% (inactive) | 108% (inactive) | -0.05 (inactive) | 5% (inactive) | -8.27% (inactive) |
| Cc1cnc(C(=O)N2CCCC(C(=O)c3ccc(Cl)cc3C)C2)cn1 (stereo not given) | 104% (inactive) | 99.9% (inactive) | 105% (inactive) | 96.4% (inactive) | 101% (inactive) | 50% | 175% (inactive) | -2.11% (inactive) | 109% (inactive) | 2% (inactive) | 21.9% (inactive) | 2.89% (inactive) | 101% (inactive) | 0.18 (inactive) | -25% (inactive) | -18% (inactive) |
| NCCCC(=O)O | 97.8% (inactive) | 99.9% (inactive) | 95.9% (inactive) | 103% (inactive) | 96.7% (inactive) | 57.8% | 192% (inactive) | 10.9% (inactive) | 103% (inactive) | 0% (inactive) | 2.65% (inactive) | -1.76% (inactive) | 99.8% (inactive) | 0.94 (active) | -31% (inactive) | -13.1% (inactive) |
| CN1CCC(=C2c3ccccc3C=Cc3ccccc32)CC1 | 98.8% (inactive) | 99.9% (inactive) | 105% (inactive) | 104% (inactive) | 99.7% (inactive) | 62.8% | 194% (inactive) | 13.8% (inactive) | 88.8% (inactive) | -3% (inactive) | 24.3% (inactive) | -5.41% (inactive) | 97.2% (inactive) | -0.09 (inactive) | 8% (inactive) | -29.3% (inactive) |
| CN1CCC(OC(c2ccccc2)c2ccccc2)CC1 | 104% (inactive) | 105% (inactive) | 104% (inactive) | 105% (inactive) | 104% (inactive) | 66.3% | 186% (inactive) | 7.22% (inactive) | 95.8% (inactive) | 3% (inactive) | -2.62% (inactive) | 1.48% (inactive) | 102% (inactive) | 0.03 (inactive) | 9% (inactive) | 4.64% (inactive) |
| O=C(CCN1CCC(c2ccccc2)C1)c1ccc2c(c1)OCCO2 (stereo not given) | 102% (inactive) | 134% (inactive) | 103% (inactive) | 104% (inactive) | 102% (inactive) | 47.2% | 140% (inactive) | 13.8% (inactive) | 94% (inactive) | 5% (inactive) | -9.51% (inactive) | 2.78% (inactive) | 103% (inactive) | -0.31 (inactive) | 6% (inactive) | -5.05% (inactive) |
| Cn1nc(-c2ccccn2)nc2c(=O)n(C)c(=O)nc1-2 | 103% (inactive) | 98.9% (inactive) | 110% (inactive) | 105% (inactive) | 105% (inactive) | 59.4% | 165% (inactive) | -40.4% (inactive) | 107% (inactive) | 61% (active) | 17.4% (inactive) | -11.7% (inactive) | 94.9% (inactive) | -0.12 (inactive) | -1% (inactive) | -22.8% (inactive) |
| CC(C)CC(NC(=O)C(NC(=O)OC(C)(C)C)C(C)C)C(=O)NC(CCC(=O)OCc1ccccc1)C(N)=O (stereo not drawn) (Boc-Val-Leu-Glu(OBn)-NH2; configuration not given here) | 99.6% (inactive) | 98.9% (inactive) | 95.9% (inactive) | 84.3% (inactive) | 93.1% (inactive) | 65% | 186% (inactive) | 3.49% (inactive) | 94.3% (inactive) | 0% (inactive) | 2.78% (inactive) | -7.35% (inactive) | 101% (inactive) | 0.41 (inactive) | 11% (inactive) | 22.4% (inactive) |
| COc1ccc([C@@H]2Sc3ccccc3N(CCN(C)C)C(=O)[C@@H]2OC(C)=O)cc1 | 104% (inactive) | 102% (inactive) | 105% (inactive) | 93.3% (inactive) | 101% (inactive) | 62.9% | 200% (inactive) | -0.24% (inactive) | 101% (inactive) | -1% (inactive) | 5.2% (inactive) | -4.23% (inactive) | 99.1% (inactive) | 0.03 (inactive) | -227% (inactive) | -8.27% (inactive) |
| Cc1ncc([N+](=O)[O-])n1CC(O)CCl (stereo not given) | 101% (inactive) | 103% (inactive) | 102% (inactive) | 104% (inactive) | 100% (inactive) | 59.5% | 193% (inactive) | 7.22% (inactive) | 101% (inactive) | 4% (inactive) | 24.7% (inactive) | -1.86% (inactive) | 105% (inactive) | -0.09 (inactive) | 8% (inactive) | -0.2% (inactive) |
